# From PubChem BioAssay (NCI)
# About 83,000 compounds went through this panel and 20% of them were active in at least one assay; those are over-represented in the sample as a whole.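 Step 1: grow cells in 96-well plates. Step 2: add test compound at a single concentration. Step 3: incubate 48 h. Step 4: record percent growth.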 Unmarked numbers belong to inactive results. Activity calls are given as the source filed them. The calls were made as follows: active = growth percent below 10; inactive = the rest.
# Legend:
# Assay in all cases: NCI-60 one-dose screen, 48 h (100 = growth as untreated, 0 = no growth, -100 = all killed)
# Conditions in all cases: 10 µM unless noted
# T-47D breast = test system: T-47D breast
# BT-549 breast = test system: BT-549 breast
# MDA-MB-435 melanoma = test system: MDA-MB-435 melanoma
# SW-620 colon = test system: SW-620 colon
# MCF7 breast = test system: MCF7 breast
# HCT-116 colon = test system: HCT-116 colon
# HCC-2998 colon = test system: HCC-2998 colon
# KM12 colon = test system: KM12 colon
Structure (SMILES),growth (T-47D breast),growth (BT-549 breast),growth (MDA-MB-435 melanoma),growth (SW-620 colon),growth (MCF7 breast),growth (HCT-116 colon),growth (HCC-2998 colon),growth (KM12 colon)
Cc1ccc(/C=C/c2c(C(=O)/C=C/c3ccc(Cl)cc3)c(C)nc3ccccc23)cc1,1.89% (active),-10.4% (active),-47.5% (active),-33.1% (active),12.8%,-59.6% (active),-82.1% (active),-24.9% (active)
COc1cc2ncn3c(=O)c4c5c(sc4nc3c2cc1OC)CCCC5,100%,99.9%,92.5%,90.1%,91.4%,95.5%,102%,97.4%
CC(=O)C(C)Cc1cc2c(cc1C)C(C)(C)CCC2(C)C (centres undefined),80.2%,95.5%,104%,102%,91.8%,95.1%,102%,105%
CN(Cc1cnc2nc(N)nc(N)c2n1)c1ccc(C(=O)N[C@@H](CCc2nn[nH]n2)c2nn[nH]n2)cc1,75.9%,53.2%,38.5%,20.1%,17%,18.3%,52.6%,33%
Cn1c(I)c(C#C[Si](C)(C)C)c(=O)n(C(=O)c2ccccc2)c1=O,17.8%,42.8%,53.9%,-83.4% (active),-18.9% (active),-61.6% (active),0.121% (active),57.3%
COc1ccc(/C=C/c2c(C(=O)/C=C/c3cccs3)c(C)nc3ccccc23)cc1,47.8%,94.3%,68.5%,82.5%,53.9%,47.5%,85.6%,78.9%
COc1ccc(C2CC(c3cccc(OC)c3)=NN2C(=O)c2cc(OC)c(OC)c(OC)c2)cc1 (centres undefined),29%,39.5%,-58.8% (active),22.5%,16.2%,15.3%,-10.3% (active),15.4%
CC1(c2ccccc2)NC(=O)N(NC(=O)CSc2nc(-c3cccs3)nc3ccccc23)C1=O (centres undefined),95.9%,110%,103%,109%,106%,93.6%,98.4%,103%
Cc1cc(NCc2cc(Nc3ccnc4cc(Cl)ccc34)ccc2F)nc(N2CCN(C)CC2)n1,-42.4% (active),28.2%,-96.7% (active),0.137% (active),1.13% (active),0.262% (active),-35.2% (active),14.4%
O=S(=O)(Nc1cccc(Cl)c1)c1ccc(-c2cnc(C3CC3)o2)cc1,25%,26.6%,-21.5% (active),11.3%,14.2%,15.3%,46.3%,20.8%
CNC(=O)CCN1CCN(CC/C=C2\c3ccccc3Sc3ccc(Cl)cc32)CC1,85%,91.5%,72.3%,86.9%,73.2%,68.8%,83.6%,62.3%
CCN1C(=O)N(CC)C2Nn3c(s/c(=C4\C(=O)N(C)c5ccccc54)c3=O)=NC21 (centres undefined),27.5%,53.9%,-59.6% (active),26.3%,13.5%,11.1%,88.6%,29.8%
C[n+]1cc2c3c(ccc2c2ccc4cc5c(cc4c21)OCO5)OCO3,-78.2% (active),-91.7% (active),-85.8% (active),-67.3% (active),-72.5% (active),-89.2% (active),-82.1% (active),-78.5% (active)
C=CCOC1=CC(=O)c2ccccc2C1=O,54.2%,95.4%,-67.5% (active),33.2%,-2.95% (active),8.07% (active),98%,87.8%
CCn1c(C)nc2cc(C(N)=O)ccc21,113%,111%,131%,100%,91.5%,94.6%,96.9%,107%
COc1cc(/C=C2\C(=O)ON=C2C)cc(OC)c1OC,97.9%,112%,102%,97.7%,97%,104%,94.5%,100%
c1ccc2cc3nc4cc5ccccc5cc4nc3cc2c1,94.3%,105%,119%,84.1%,81.9%,72.3%,96.4%,85.4%
Cc1cc[c-]cc1.Fc1c[c-]c(-c2ccccn2)c(F)c1.[Pt+2].c1ccc(P(C[PH+](c2ccccc2)c2ccccc2)c2ccccc2)cc1,8.85% (active),20.6%,8.28% (active),14.6%,6.01% (active),9.8% (active),33.1%,18%
COc1ccccc1CNCCCN1C(=O)c2ccc3c4c(ccc(c24)C1=O)C(=O)N(CCCNCCCCN)C3=O,-14.7% (active),-75.6% (active),1.2% (active),-0.0566% (active),-45.7% (active),-8.71% (active),-71.8% (active),-15.8% (active)
CC(C)(C)n1cc(-c2ccnc(NCCCNS(=O)(=O)c3ccccc3)c2)c(-c2ccccc2)n1,9.34% (active),53.4%,82.1%,77.1%,62%,57.5%,78.1%,71.9%
CCN(CC)c1nc(SCC(=O)Nc2nc3ccc(C)cc3s2)nc(-c2ccccc2)c1C#N,75.8%,93.3%,98.5%,97.9%,85.1%,83%,110%,104%
COc1ccc(-c2ccc3c(c2)sc2nc(-c4ccc(F)cc4)cn23)cc1,55.1%,105%,74.3%,98.8%,33.3%,42.3%,29.3%,64.8%
Cc1nn(-c2ccccc2)c(Cl)c1/C=C(/NC(=O)c1ccccc1)c1nc2ccccc2[nH]1,86.7%,93.5%,91.5%,105%,93.1%,86.6%,131%,107%
O=C1N=c2cc3c(cc2=C/C1=C/c1sc(=S)n(CCc2ccc(O)cc2)c1O)OCCO3,81.5%,78.5%,61.1%,5.91% (active),28.6%,7.52% (active),29.4%,52.5%
O=c1[nH]nc(-c2ccccc2)c2c(-c3ccccc3)onc12,20.1%,22.8%,16.7%,22.2%,25.6%,35.7%,35.1%,29.8%
COc1ccc(Nc2nnc(SCc3ccccc3F)s2)cc1,85.8%,118%,99%,109%,90.6%,103%,106%,94.6%
NC(=O)c1ccc[n+]([C@@H]2O[C@H](COP(=O)([O-])OP(=O)(O)OC[C@H]3O[C@@H](n4cnc5c(N)ncnc54)[C@H](O)[C@@H]3O)[C@@H](O)[C@H]2O)c1,114%,95.9%,104%,107%,102%,94.7%,100%,101%
CCc1c2c(nc3ccc(OC(=O)NCc4ccc(B5OC(C)(C)C(C)(C)O5)cc4)cc13)-c1cc3c(c(=O)n1C2)COC(=O)[C@]3(O)CC,4.82% (active),4.12% (active),-35.2% (active),8.04% (active),2.39% (active),2.81% (active),-8.14% (active),-5.38% (active)
